Test results: PubChem BioAssay (Tox21)
Records with an inconclusive call do not appear. A call without a number means that no potency is given here. A number with no mark means an inactive call. Activity calls are given as the source filed them. The call rests on the fitted dose curve; in most records, active means well fitted curve in the direction sought with a large enough effect in the repeat runs; inconclusive means weak or mixed curves; inactive means no such curve, though single readings can be large; an effect the other way counts as inactive or inconclusive.

Assays:
[1] = qHTS RealTime-Glo MT Cell Viability Assay in HepG2 cells - 40 hour (AID 1224870); further: nearly all actives have a fitted effect of over 50% in size
Procedure, shortened: (§1)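 Real-time viability: cells seeded at 600 per well together with NanoLuc and cell-permeant prosubstrate, compounds added after 5 h incubation. Luminescence tracked at 0, 8, 16, 24, 32 and 40 h of exposure.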

[2] = qHTS RealTime-Glo MT Cell Viability Assay in HEK293 cells - 16 hour (AID 1224872); further: nearly all actives have a fitted effect of over 50% in size; further: potency means the concentration at half of the fitted maximal effect
Procedure, shortened: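 HEK293 cells seeded with NanoLuc/prosubstrate reagent, rested 5 h at 37 C, then dosed and kept at 37 C up to 40 h. Nonlytic real-time luminescence from viable cells read at 0, 8, 16, 24, 32 and 40 h.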

[3] = qHTS RealTime-Glo MT Cell Viability Assay in HepG2 cells - 8 hour (AID 1224873); further: nearly all actives have a fitted effect of over 55% in size
Procedure, shortened: as §1

[4] = qHTS RealTime-Glo MT Cell Viability Assay in HEK293 cells - 40 hour (AID 1224874); details: RealTime-Glo luminescence; max response: hits give low values; further: nearly all actives have a fitted effect of over 50% in size; further: potency means the concentration at half of the fitted maximal effect
Procedure, shortened: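 Luminescence readout at each listed time point; HEK293, 600 cells/well, RealTime-Glo MT reagent added with cells; compounds pinned (23 nL in DMSO) after 5 h at 37 C; continuous culture at 37 C.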

[5] = A CellTox Green Cytotoxicity Assay to monitor cytotoxicity in HEK293 cells - 24 hour (AID 1224875); further: series mostly up to about 77 µM; nearly all actives have a fitted effect of over 45% in size
Procedure, shortened: (§2)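 Read-out: fluorescence of a cell-impermeant cyanine dye staining DNA of dead cells, proportional to cytotoxicity. HEK293, 600 cells/well with reagent, compound (23 nL DMSO) added after 5 h; reads at 0, 8, 16, 24, 32, 40 h.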

[6] = A CellTox Green Cytotoxicity Assay to monitor cytotoxicity in HepG2 cells - 16 hour (AID 1224876); further: nearly all actives have a fitted effect of over 45% in size; further: potency means the concentration at half of the fitted maximal effect
Procedure, shortened: (§3)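 HepG2, 600 cells/well premixed w/ CellTox Green; 5 h settle, 37 C/5% CO2; pintool cpd add (DMSO); 37 C, 40 h; fluorescence read at 0, 8, 16, 24, 32, 40 h.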

[7] = qHTS RealTime-Glo MT Cell Viability Assay in HepG2 cells - 32 hour (AID 1224877); further: nearly all actives have a fitted effect of over 55% in size
Procedure, shortened: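 HepG2 cells (600/well) were dispensed with RealTime-Glo reagents, incubated 5 h at 37 °C, then treated with compounds in DMSO for up to 40 h. Nonlytic NanoLuc luminescence reflecting viable cells was read at each stated time point.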

[8] = A CellTox Green Cytotoxicity Assay to monitor cytotoxicity in HepG2 cells - 24 hour (AID 1224878); further: nearly all actives have a fitted effect of over 45% in size; further: potency means the concentration at half of the fitted maximal effect
Procedure, shortened: as §3

[9] = A CellTox Green Cytotoxicity Assay to monitor cytotoxicity in HepG2 cells - 40 hour (AID 1224879); further: nearly all actives have a fitted effect of over 40% in size; further: potency means the concentration at half of the fitted maximal effect
Procedure, shortened: as §3

[10] = A CellTox Green Cytotoxicity Assay to monitor cytotoxicity in HEK293 cells - 40 hour (AID 1224871); further: nearly all actives have a fitted effect of over 45% in size
Procedure, shortened: as §2

Structure (SMILES)	Potency [1]	Potency [2]	Potency [3]	max response [4]	Potency [5]	Potency [6]	Potency [7]	Potency [8]	Potency [9]	Potency [4]	Potency [10]
O=C=Nc1ccc(Cl)c(Cl)c1	inactive	inactive	inactive	-3.97%	inactive	inactive	inactive	inactive	inactive	–	–
COc1ccccc1N1CCN(CCCCNC(=O)c2ccc(-c3ccc(C(C)=O)cc3)cc2)CC1	inactive	1.9 µM (active)	inactive	–	inactive	inactive	inactive	–	26.8 µM (active)	1.9 µM (active)	–
CN(C)CCN1C(=O)c2ccccc2N(C)c2ccccc21	inactive	inactive	inactive	-6.83%	inactive	inactive	inactive	inactive	inactive	–	–
CC(O)c1ccccc1 (stereo unspecified)	inactive	inactive	inactive	19.3%	inactive	inactive	inactive	inactive	inactive	–	–
CN(C)CCC=C1c2ccccc2C=Cc2ccccc21	inactive	inactive	inactive	–	inactive	23.9 µM (active)	inactive	23.9 µM (active)	23.9 µM (active)	–	–
CCn1cc(C(=O)O)c(=O)c2cc(F)c(N3CCNCC3)cc21	inactive	inactive	inactive	11.4%	inactive	inactive	inactive	inactive	inactive	–	–
C1C[C@@H]2[C@H]3CC[C@H](C3)[C@@H]2C1	inactive	inactive	inactive	-10.1%	inactive	inactive	inactive	inactive	inactive	–	–
C=Cc1ccc(S(=O)(=O)O)cc1	inactive	inactive	inactive	-10.1%	–	–	–	49 µM (active)	54.9 µM (active)	–	–
C/C=C\C/C=C/CCCCCCCCOC(C)=O	inactive	inactive	inactive	-25.6%	inactive	inactive	inactive	inactive	inactive	–	–
Clc1ccc(Nc2nnc(Cc3ccncc3)c3ccccc23)cc1	inactive	–	inactive	–	inactive	inactive	inactive	inactive	inactive	–	inactive
O=C1NCCN1CCO	inactive	inactive	inactive	15.9%	inactive	inactive	inactive	inactive	inactive	–	–
C(=C\c1ccccc1)/c1ccccc1	inactive	inactive	inactive	7.61%	–	inactive	inactive	inactive	inactive	–	–
CC1=Nc2ccc3ccccc3c2C1(C)C	inactive	–	inactive	-26.2%	inactive	–	inactive	–	–	–	inactive
CCOC(=O)c1ccc(C#Cc2ccc3c(c2)C(C)(C)CCS3)nc1	inactive	–	inactive	–	inactive	inactive	inactive	inactive	0.301 µM (active)	–	inactive
CC(CO)CO	inactive	inactive	inactive	3.5%	inactive	inactive	inactive	inactive	inactive	–	–
CC(C)C(O)(c1ccc(OC(F)(F)F)cc1)c1cncnc1 (stereo unspecified)	inactive	–	inactive	–	inactive	inactive	inactive	inactive	inactive	–	inactive
Cc1ccccc1N=C(N)Nc1ccccc1C	inactive	inactive	inactive	-12.1%	inactive	inactive	inactive	inactive	inactive	–	–
C[C@@]12CCC[C@H]1[C@@H]1CC[C@H]3C[C@@H](O)CC[C@]3(C)[C@H]1CC2	inactive	inactive	inactive	5.8%	inactive	inactive	inactive	inactive	inactive	–	–
CC(=O)[C@H]1[C@H](C#N)C[C@H]2[C@@H]3CC=C4C[C@@H](O)CC[C@]4(C)[C@H]3CC[C@@]21C	inactive	inactive	inactive	–	inactive	inactive	inactive	inactive	inactive	–	–
CO[C@]1(NC(=O)CSC(F)F)C(=O)N2C(C(=O)O)=C(CSc3nnnn3CCO)CO[C@H]21	inactive	inactive	inactive	–	inactive	inactive	inactive	inactive	inactive	–	–
C=C1c2cccc(O)c2C(O)=C2C(=O)[C@]3(O)C(O)=C(C(N)=O)C(=O)[C@@H](N(C)C)[C@@H]3[C@@H](O)[C@H]12	–	inactive	inactive	3.62%	inactive	inactive	inactive	inactive	inactive	–	inactive
Cc1c(C)c2c(c(C)c1OC(=O)CCC(=O)OCCO)CC[C@@](C)(CCC[C@H](C)CCC[C@H](C)CCCC(C)C)O2	–	inactive	inactive	-18.9%	inactive	inactive	inactive	inactive	inactive	–	inactive
CC(CN(C)C)C(C)(O)Cc1ccc(Cl)cc1 (stereo unspecified)	inactive	inactive	inactive	–	inactive	–	inactive	inactive	inactive	–	–
